Assay results taken from the supplement of paper PMC3545927.
This is one part of the list. How many sequences the whole screen found active is unknown.

Biological target: furin, P09958
Assay: furin cleavage Z-score vs untreated control; higher = more cleavage, active = 3.5 or more, inactive = 1 or less, 8 variable residues between constant flanks
How it was run: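 Reactions of 0.01 ml ran for 7.5, 15 or 30 min in 50 mM HEPES pH 7.5 with CaCl2 and NaCl, at 1:10 enzyme:substrate. In them, purified furin acted on bead-held 8-mer peptides fused to a cDNA oligonucleotide. The cleavage Z-score was obtained by lowess-adjusting log sequencing counts of released DNA against furin-free reactions and scaling by median absolute deviation.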

furin, P09958, sequence (P09958 whole entry): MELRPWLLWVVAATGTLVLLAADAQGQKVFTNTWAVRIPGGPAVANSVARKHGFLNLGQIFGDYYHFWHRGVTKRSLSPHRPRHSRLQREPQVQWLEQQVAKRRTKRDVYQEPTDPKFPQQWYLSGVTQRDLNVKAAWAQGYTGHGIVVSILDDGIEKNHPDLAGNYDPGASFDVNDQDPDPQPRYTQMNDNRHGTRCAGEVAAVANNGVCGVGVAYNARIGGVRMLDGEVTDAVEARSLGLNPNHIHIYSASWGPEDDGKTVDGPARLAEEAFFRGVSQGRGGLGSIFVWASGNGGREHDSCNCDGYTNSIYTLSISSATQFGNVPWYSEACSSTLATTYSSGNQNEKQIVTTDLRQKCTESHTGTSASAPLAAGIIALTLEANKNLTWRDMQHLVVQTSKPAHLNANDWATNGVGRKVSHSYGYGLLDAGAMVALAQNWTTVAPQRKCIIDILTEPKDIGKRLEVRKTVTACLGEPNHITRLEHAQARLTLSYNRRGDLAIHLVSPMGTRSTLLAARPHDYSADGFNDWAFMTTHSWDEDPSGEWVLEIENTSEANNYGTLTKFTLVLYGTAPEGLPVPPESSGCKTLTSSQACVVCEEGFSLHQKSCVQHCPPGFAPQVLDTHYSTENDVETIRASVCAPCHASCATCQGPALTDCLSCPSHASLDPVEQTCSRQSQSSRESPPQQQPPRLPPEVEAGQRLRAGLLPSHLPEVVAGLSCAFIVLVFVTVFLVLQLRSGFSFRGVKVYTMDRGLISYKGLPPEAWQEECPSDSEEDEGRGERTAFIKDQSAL

Row | Sequence | furin cleavage Z-score (7.5 min) | furin cleavage Z-score (15 min) | furin cleavage Z-score (30 min)
1 | CAWDWICEVLAGNASASA [HC1151] | -0.473 (inactive) | 1.19 | 1.97
2 | CAIPFYGKAIAGNASASA [HC847] | -0.737 (inactive) | -1.38 (inactive) | 0.0496 (inactive)
3 | CAGGRAAICGAGNASASA [HC1628] | -1.4 (inactive) | -1.23 (inactive) | -0.629 (inactive)
4 | CATRDPTTPLAGNASASA [HC1563] | 0.197 (inactive) | -2.67 (inactive) | -1.41 (inactive)
5 | CAPIIQRLHGAGNASASA [HC1601] | -1.06 (inactive) | -0.433 (inactive) | -1.21 (inactive)
6 | CANVVTSTWVAGNASASA [HC2161] | -0.344 (inactive) | 0.91 (inactive) | 0.172 (inactive)
7 | CASKRRSRRQAGNASASA [FS-1412] | 8.55 (active) | 8.01 (active) | 5.96 (active)
8 | CASKRRARRQAGNASASA [FS-1487] | 7.99 (active) | 8.93 (active) | 6.94 (active)
9 | CANVVRARRQAGNASASA [FS-698] | 12.8 (active) | 12 (active) | 10.3 (active)
10 | CAPPHSAKSKAGNASASA [HC1417] | -1.76 (inactive) | -0.582 (inactive) | -0.397 (inactive)
11 | CATTPCSGSVAGNASASA [HC1930] | 0.2 (inactive) | 0.581 (inactive) | 1.22
12 | CAKARRPEGRAGNASASA [HC194] | -0.782 (inactive) | -1.19 (inactive) | -0.268 (inactive)
13 | CANTCVTQTVAGNASASA [HC888] | -0.737 (inactive) | -1.07 (inactive) | -1.56 (inactive)
14 | CAIASLMAFTAGNASASA [HC1054] | -0.654 (inactive) | -1.12 (inactive) | 0.0832 (inactive)
15 | CAGLKRGGAKAGNASASA [DV6] | 0.716 (inactive) | 0.513 (inactive) | -0.692 (inactive)
16 | CARTKRSAFFAGNASASA [FS-2190] | 7.39 (active) | 8.86 (active) | 9.07 (active)
17 | CARTKRLTAQAGNASASA [FS-2314] | -0.31 (inactive) | 0.417 (inactive) | 1.3
18 | CARTKRDYDFAGNASASA [FS-2313] | 5.48 (active) | 7.94 (active) | 9.08 (active)
19 | CARDDRSTSFAGNASASA [FS-1689] | 1.2 | -0.677 (inactive) | 2.85
20 | CARTKRYFAKAGNASASA [FS-1976] | 0.407 (inactive) | 1.7 | 4.11 (active)
21 | CARTKKAKMKAGNASASA [FS-2823] | -1.45 (inactive) | -0.415 (inactive) | -0.644 (inactive)
22 | CARTKRLAIFAGNASASA [FS-3107] | 3.35 | 5.86 (active) | 5.79 (active)
23 | CAEVVTHTWVAGNASASA [HC149] | -0.408 (inactive) | -0.439 (inactive) | 0.597 (inactive)
24 | CALAYGLRSKAGNASASA [TR9] | -0.353 (inactive) | 0.335 (inactive) | -1.59 (inactive)
25 | CASTYCSAHLAGNASASA [HC2509] | -0.262 (inactive) | -0.642 (inactive) | 2.3
26 | CAEVHCHRPSAGNASASA [HC2355] | 1.25 | 0.809 (inactive) | 1.14
27 | CARTKRDVYQAGNASASA [FS-2825] | 9.66 (active) | 11.4 (active) | 9.76 (active)
28 | CAVAVEPVVFAGNASASA [HC645] | 1.23 | -0.0223 (inactive) | -0.472 (inactive)
29 | CARKGRYKAFAGNASASA [FS-2960] | -0.402 (inactive) | -0.376 (inactive) | -0.0128 (inactive)
30 | CARTKRYVVFAGNASASA [FS-2095] | 4.82 (active) | 4.06 (active) | 6.56 (active)
